Compound activity (PubChem)
Most compounds without a hit are left out; they make up all but 9% or so of the library.
PLK1 PBD inh: inhibitors of human PLK1 polo-box domain binding; P53350; Plk1 PBD binding of FITC phosphopeptide, fluorescence polarization; Potency, µM, actives largely listed as inhibitors; 360,000 tested, 2.8% active; AID 720504; also: series mostly up to about 57 µM; nearly all actives have a fitted effect of over 65% in size
HP1b binding inh: inhibitors of HP1-beta chromodomain binding to methylated histone tails; Potency, µM (titrated, usually from 114 µM), most hits filed as inhibitors; AlphaScreen HP1-beta / biotin-H3K9me3 peptide binding; 390,000 tested, 0.56% active; also: nearly all actives have a fitted effect of over 70% in size
Target sequence (P83916 whole entry, looked up): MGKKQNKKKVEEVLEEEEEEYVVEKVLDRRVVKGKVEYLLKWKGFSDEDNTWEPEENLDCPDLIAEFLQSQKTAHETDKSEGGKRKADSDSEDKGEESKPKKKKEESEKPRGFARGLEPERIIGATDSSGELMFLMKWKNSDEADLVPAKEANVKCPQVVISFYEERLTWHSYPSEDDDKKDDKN
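AlphaScreen: HP1-beta (50 nM) preformed 30 min with biotin-H3(1-18)K9me3 peptide (50 nM) in PBS pH 7.4, 0.01% Tween-20. Compound added for 30 min at RT, then streptavidin donor/nickel chelate acceptor beads (10 ug/mL) for 30 min.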
BAZ2B inh: inhibitors of human BAZ2B bromodomain; Q9UIF8; Potency, µM (highest dose often 114 µM), usual class: inhibitors; AlphaScreen BAZ2B-H3K14Ac peptide displacement; AID 504333; 360,000 tested, 4.4% active; also: nearly all actives have a fitted effect of over 60% in size
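AlphaScreen displacement of biotin-H3(5-23)K14Ac peptide (50 nM final) from BAZ2B (50 nM final) in PBS pH 7.4, 0.01% Tween-20; complex preformed 30 min RT, then compounds (top 110 uM) 30 min RT, beads 20 min dark.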
JMJD2A Tudor: inhibitors of human JMJD2A Tudor domain. O75164. Potency, µM (doses to about 114 µM), actives largely listed as inhibitors. 390,000 tested, 4.4% active. AID 504339. AlphaScreen JMJD2A-Tudor / H3K4me3 peptide binding; also: nearly all actives have a fitted effect of over 50% in size
ALOX12 inh: inhibitors of human 12S-lipoxygenase ALOX12; P18054; purified 12hLO, xylenol orange hydroperoxide absorbance; Potency, µM (titrated, usually from 108 µM), usual class: inhibitors; 580,000 tested, 1.1% active
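Purified human 12hLO (150 nM final) in 25 mM Hepes, 0.01% Triton X-100, pH 7.0 was preincubated 15 min at room temperature with compound. Then 40 uM arachidonic acid was added, 30 min. Hydroperoxide was read by Fe-XO absorbance ratio 573/405 nm.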
G9a block: G9a (human) methyltransferase inhibition; Q96KQ7; G9a H3K9 monomethylation, AlphaScreen, 2 h; Potency, µM (highest dose often 102 µM), hits mostly inhibitors; 350,000 tested, 8.8% active; AID 504332; also: nearly all actives have a fitted effect of over 75% in size
Target sequence (Q96KQ7 913-1193 limits assumed): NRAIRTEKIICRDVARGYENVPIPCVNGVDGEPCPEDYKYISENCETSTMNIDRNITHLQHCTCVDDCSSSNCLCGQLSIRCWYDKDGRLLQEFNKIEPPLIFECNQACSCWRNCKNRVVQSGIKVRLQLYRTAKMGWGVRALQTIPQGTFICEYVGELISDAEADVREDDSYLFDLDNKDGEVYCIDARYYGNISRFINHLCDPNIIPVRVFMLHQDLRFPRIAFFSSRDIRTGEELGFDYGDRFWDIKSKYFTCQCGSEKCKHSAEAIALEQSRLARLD
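Using a bead-based AlphaScreen, monomethylated H3K9 product from 2 h room-temperature reactions (G9a 20 nM, peptide 500 nM, SAM 20 uM) was detected with 0.5 ug/mL rabbit anti-H3K9me1 antibody.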
Large screens that a line does not name were inactive; ! = a repeat was not active. Calls follow the shape of the dose curve; as a rule, active = well fitted curve in the direction sought with a large enough effect; inconclusive = small, poorly fitted or top-dose-only effect, or another doubt; inactive = no such curve, though single readings can be large; an effect the other way counts as inactive or inconclusive.

COc1cc(/C=C2\CCCc3c2nc2ccccc2c3C(=O)O)cc(OC)c1O	PLK1 PBD inh 27µM, JMJD2A Tudor inconclusive, ALOX12 inh inconclusive (no result: G9a block)
COc1ccc(CCNC(=O)COC(=O)Cn2cnc3ccccc3c2=O)cc1	none
Cc1[nH]c2ccccc2c1/C=N/Nc1ccccn1	BAZ2B inh 35µM, G9a block inconclusive (no result: PLK1 PBD inh, HP1b binding inh, JMJD2A Tudor)
O=S(=O)(NCCNC/C=C/c1ccc(Br)cc1)c1cccc2cnccc12	G9a block 50µM! (no result: PLK1 PBD inh, HP1b binding inh, BAZ2B inh, JMJD2A Tudor)
O=C1CC(=O)Nc2cc(S(=O)(=O)NCc3cccs3)ccc2N1	none
COc1ccc(-c2cc(-c3cnn(C)c3)cn3cncc23)cc1	none (no result: PLK1 PBD inh, HP1b binding inh, BAZ2B inh, JMJD2A Tudor, G9a block)
O=C(NNC(=S)Nc1ccccc1Cl)c1ccccc1Br	G9a block 40µM
O=C(Nc1cccc(-c2nc3ccccc3s2)c1)[C@@H]1CCCN1C(=O)c1cccs1	ALOX12 inh 40µM (no result: PLK1 PBD inh, HP1b binding inh, BAZ2B inh, JMJD2A Tudor, G9a block)
O=C1CSC(=Nc2ccc(O)cc2)N1	none
Cn1ncc2c(NCCO)nc(Cl)nc21	none (no result: BAZ2B inh, G9a block)
CNC(=O)CC1CCOC2(CCN(C(=O)NCc3ccc(OC)cc3)CC2)C1 (stereo not drawn)	none (no result: PLK1 PBD inh, HP1b binding inh, BAZ2B inh, JMJD2A Tudor, G9a block)
COc1ccc(NC2CCCN(C(=O)c3cn(C)c4ccccc34)C2)cc1 (stereo not drawn)	BAZ2B inh inconclusive, G9a block 17.8µM
FC(F)(F)c1cnc(NNC(=S)Nc2ccccc2Cl)c(Cl)c1	ALOX12 inh inconclusive, G9a block 39.8µM
CC(C)CNC(=O)c1ccccc1NC(=O)c1ccccc1N(C)S(=O)(=O)c1ccccc1	none
CCCNC(=O)CN1C(=O)NC(Cc2c[nH]c3ccccc23)C1=O (stereo not drawn)	PLK1 PBD inh 27µM, JMJD2A Tudor 50µM
COc1cccc(-n2nc(C#N)c(Cl)cc2=O)c1	PLK1 PBD inh inconclusive, G9a block 50µM
CN(C)c1ccc(C(CNS(=O)(=O)c2ccc3ccccc3c2)c2c[nH]c3ccccc23)cc1 (stereo not drawn)	HP1b binding inh inconclusive, BAZ2B inh 13µM, JMJD2A Tudor 28µM, ALOX12 inh inconclusive, G9a block 10µM
CN(C)NC(=S)Nc1ccc(Cl)cc1	none
Cc1ccc(-n2nc3c(c2NC(=O)/C=C\c2ccc4c(c2)OCO4)CSC3)c(C)c1	none
CCn1nccc1C(=O)N1CCC(N2C[C@H](O)C[C@H]2C(=O)NCc2cccc(OC)c2)CC1	none (no result: PLK1 PBD inh, HP1b binding inh, BAZ2B inh, JMJD2A Tudor, G9a block)
CCOC(=O)c1sc2nc(SCC(=O)NCc3ccco3)n(Cc3ccccc3)c(=O)c2c1C	none
Cc1cc(=O)[nH]c2ccc(Cc3ccccc3)cc12	none (no result: BAZ2B inh, G9a block)
COCCC(=O)N1CCC(Oc2ccc(C(=O)NCc3cccc(C)n3)cc2)CC1	none (no result: G9a block)
CCCCCCC(=O)NCC(=O)OCC(=O)c1ccccc1	G9a block 25.1µM
Nc1nc2n[nH]nc2c(=O)[nH]1	none (no result: BAZ2B inh)
COc1cccc(OC)c1C(=O)Nc1nc2ccc(S(C)(=O)=O)cc2s1	ALOX12 inh inconclusive
CCOc1ccc(NC(=O)C(C)Oc2ccccc2F)c2cccnc12 (stereo not drawn)	none (no result: PLK1 PBD inh, HP1b binding inh, BAZ2B inh, JMJD2A Tudor, G9a block)
CCOc1cc(N2CCOCC2)c(OCC)cc1NC(=O)[C@H](C)N1C(=O)C2CC=CCC2C1=O (stereo partly drawn)	none
CCN(CC)C(=O)c1sc(NC(=O)C(C)Sc2nc(-c3ccccc3)cc(C(F)(F)F)n2)c(C(=O)OC)c1C (stereo not drawn)	G9a block 3.5µM (no result: PLK1 PBD inh)
Cc1ccc(C)c(N/C(N)=N/c2nc(C)cc(C)n2)c1	none
COc1ccc2nc(/N=C/c3c(C)[nH]n(-c4ccc(C)cc4C)c3=O)sc2c1	none
Cc1ccc(/C=C(\C#N)C(=O)NCC2CCCO2)o1 (stereo not drawn)	none
